# From PubChem BioAssay (NCI)
# About 83,000 compounds went through this panel and 20% of them were active in at least one assay; those are over-represented in the sample as a whole.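 Testing used 96-well plates and a 48-hour single-concentration exposure. Example: -40 means 40% of the starting cells died.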 Unmarked numbers belong to inactive results. Active and inactive are the calls of the source. Rule for the calls: active = growth percent below 10; inactive = the rest.
# Legend:
# Test in all cases: NCI-60 one-dose screen, 48 h (100 = growth as untreated, 0 = no growth, -100 = all killed)
# Settings in all cases: 10 µM unless noted
# NCI-H23 lung = test system: NCI-H23 lung
# NCI-H226 lung = test system: NCI-H226 lung
# NCI-H322M lung = test system: NCI-H322M lung
# HOP-62 NSCLC = test system: HOP-62 NSCLC
# NCI-H460 lung = test system: NCI-H460 lung
# HOP-92 NSCLC = test system: HOP-92 NSCLC
# NCI-H522 lung = test system: NCI-H522 lung
# A549/ATCC NSCLC = test system: A549/ATCC NSCLC
# 786-0 renal = test system: 786-0 renal
# COLO 205 colon = test system: COLO 205 colon
# DU-145 prostate = test system: DU-145 prostate
# K-562 leukemia = test system: K-562 leukemia
# MALME-3M melanoma = test system: MALME-3M melanoma
# MDA-MB-231 breast = test system: MDA-MB-231 breast
# RXF 393 renal = test system: RXF 393 renal
# SF-268 CNS = test system: SF-268 CNS
# SF-295 CNS = test system: SF-295 CNS
# SF-539 CNS = test system: SF-539 CNS
# UACC-257 melanoma = test system: UACC-257 melanoma
# M14 melanoma = test system: M14 melanoma
SMILES,growth (NCI-H23 lung),growth (NCI-H226 lung),growth (NCI-H322M lung),growth (HOP-62 NSCLC),growth (NCI-H460 lung),growth (HOP-92 NSCLC),growth (NCI-H522 lung),growth (A549/ATCC NSCLC),growth (786-0 renal),growth (COLO 205 colon),growth (DU-145 prostate),growth (K-562 leukemia),growth (MALME-3M melanoma),growth (MDA-MB-231 breast),growth (RXF 393 renal),growth (SF-268 CNS),growth (SF-295 CNS),growth (SF-539 CNS),growth (UACC-257 melanoma),growth (M14 melanoma)
COC(=O)[C@@]1(C)CC[C@]2(C)CC[C@]3(C)C4=CC(=O)c5c(cc(O)c(O)c5C)[C@]4(C)CC[C@@]3(C)[C@@H]2C1,46.9%,51.1%,70.6%,71.7%,31.8%,49.2%,38.5%,38.6%,78.6%,71.5%,67.1%,49%,106%,61.4%,85%,61.7%,49.8%,78%,41.9%,66.4%
COc1cc2c(c(OC)c1OC)-c1ccc([O-])c(=O)cc1[C@@H](NC(C)=O)CC2.COc1cc2c(c(OC)c1OC)-c1ccc([O-])c(=O)cc1[C@@H](NC(C)=O)CC2.[Cu+2],27.1%,37.8%,57%,27.4%,5.2% (active),9.89% (active),-24.5% (active),45.1%,43%,9.04% (active),4.95% (active),2.76% (active),52.5%,35.5%,13.4%,27.1%,18.7%,-17.2% (active),45.1%,7.83% (active)
CC[C@]12C=CCN3CC[C@@]4(c5ccc(OC)cc5N(C)[C@H]4[C@@](O)(C(=O)OC)[C@@H]1OC(=O)CCCC[P+](c1ccccc1)(c1ccccc1)c1ccccc1)[C@@H]32,6.4% (active),15.1%,47.1%,26.4%,18.4%,-30% (active),-5.5% (active),22.1%,57.2%,-93.7% (active),14.7%,21.7%,-35.8% (active),-2.41% (active),-13.3% (active),16.2%,58.1%,19%,2.15% (active),29.4%
C/C(=C\c1ccn(-c2ccc(N)cc2C(F)(F)F)n1)[C@@H]1C[C@@H]2O[C@]2(C)CCC[C@H](C)[C@H](O)[C@@H](C)C(=O)C(C)(C)[C@@H](O)CC(=O)O1,19.9%,59.4%,23.4%,24.5%,9.25% (active),57%,0.465% (active),9.78% (active),16.4%,-6.04% (active),-14.1% (active),6.1% (active),39.9%,16.4%,9.23% (active),22.5%,2.39% (active),3.05% (active),37.9%,-12.6% (active)
CCOC(=O)[C@@H](C)C[C@H](Cc1ccccc1)NC(=O)c1csc([C@@H](C[C@H](C(C)C)N(C)C(=O)[C@@H](NC(=O)[C@H]2C[C@H](O)CCN2C)C(C)C)OC(C)=O)n1,30.7%,-29.5% (active),43.3%,10.7%,5.02% (active),26.3%,-39% (active),13.5%,11.2%,-61.4% (active),0.421% (active),6.81% (active),35.1%,14.5%,42.1%,24.6%,-6.17% (active),-18.5% (active),58.5%,-13% (active)
CCCC[C@H](NC(=O)[C@H]1CCCCN1C)C(=O)N(C)[C@H](C[C@@H](OC(C)=O)c1nc(C(=O)N[C@@H](Cc2ccccc2)C[C@H](C)C(=O)OCC)cs1)C(C)C,27.1%,32.8%,32.9%,18.1%,6.75% (active),18.1%,-25% (active),11%,3.81% (active),-69.9% (active),16.2%,7.31% (active),37.4%,5.49% (active),28.8%,21.6%,16.9%,-11.1% (active),49.5%,1.33% (active)
CC(=O)ONc1ccc([N+](=O)[O-])c(C(F)(F)F)c1,92.1%,97.8%,108%,80%,109%,99.6%,97.8%,95.3%,97.6%,106%,108%,105%,111%,102%,115%,95.3%,97.8%,93.5%,110%,98.8%
CCCCCN(CCCCC)CC(O)c1cc(Cl)ccc1OC (stereo not given),37.6%,65.2%,62.2%,4.36% (active),15.4%,-6.26% (active),21.4%,42.2%,24.7%,13.3%,40.1%,14.8%,66.9%,18.8%,30.7%,42.3%,23.9%,53.2%,47.4%,23.1%
COC(=O)[C@@H](C)C[C@H](Cc1ccccc1)NC(=O)c1csc([C@@H](C[C@H](C(C)C)N(C)C(=O)C2(NC(=O)[C@H]3CCCCN3C)CCC2)OC(C)=O)n1,18.6%,48.7%,43.6%,18.8%,4.21% (active),2.26% (active),-13.8% (active),15.2%,20.9%,-59.1% (active),2.83% (active),2.16% (active),67.1%,-13.6% (active),82.9%,17.6%,6.3% (active),-10.9% (active),60.2%,5.56% (active)
Cc1c(O)c(CN(CCCl)CCCl)cc(CN(CCCl)CCCl)c1O,102%,95.6%,94.8%,102%,31.4%,47.3%,79.4%,67.8%,99.6%,78.1%,107%,103%,93.1%,93.5%,97.6%,88.4%,93.9%,82.5%,92.8%,92.4%
CC(=O)Nc1nc2c(s1)CC[C@@]1(C)C2=CC[C@H]2[C@@H]3CC[C@H](O)[C@@]3(C)CC[C@@H]21,73.3%,89.9%,79.8%,67.1%,27.3%,84.7%,51.6%,56%,35.7%,72.2%,81.7%,17.5%,56.9%,81.5%,23.5%,73.4%,36.4%,8.5% (active),82%,36%
C[C@@]12CC[C@@H](O)C[C@@H]1CC[C@H]1[C@H]2CC[C@@]2(C)[C@H](c3ccc(=O)oc3)CC[C@@]12O,-50% (active),-91.9% (active),-45.3% (active),-75.3% (active),-78.7% (active),-13.1% (active),-26% (active),-61.9% (active),-51.1% (active),-68.1% (active),-97.4% (active),0.291% (active),-45.4% (active),-33.9% (active),-39.9% (active),-73.1% (active),-84.5% (active),-85.4% (active),-78.8% (active),-50.7% (active)
CCOP(=O)(Nc1ccc2c(c1)/C(=N/NC(N)=S)c1ccccc1-2)OCC,99%,97.6%,132%,117%,104%,96.1%,95.4%,99.5%,104%,96.3%,102%,103%,139%,59.7%,90.1%,98%,116%,84.7%,113%,108%
C/C1=C/C(=O)O[C@@H]2C[C@@H](CC[C@H](C)/C=C\C=C\CC1)O[C@@](O)([C@@H]1CSC(=O)N1CO)C2,13.9%,46.1%,41.7%,-25.7% (active),26.9%,-82.5% (active),-52.3% (active),20.3%,6.79% (active),-55.5% (active),22.9%,22.2%,14%,13.7%,-35.4% (active),-37.7% (active),13.5%,-3.61% (active),13.9%,34.5%
